This passage reports PBM binding z-score results from the supplement of paper PMC6555819.

For this experiment, the system named is LXRb homodimer (NR concentration 270 nM). Put plainly: PBM binding z-score (relative to random genomic background probes); higher = stronger binding; sequences stand for … in GC…GCGATTGACAGCGTAGAATGAAGG
The essentials:
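Custom Agilent 4×180K protein-binding microarrays carried double-stranded probes, each with a 34-nt variable region. These regions held direct-repeat seeds, single-nucleotide variants, half-site ablations and random human genomic background sequences. Ligand-free nuclear receptor dimers were incubated on the arrays for 1 h, antibodies against each partner (one per run) detected binding, and scanned fluorescence was regression-normalized. Binding z-scores take the random background probes as reference.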
In the case of TGAATGAGGTTACAAGATCAGGGAACGTTGCAAA, the PBM binding z-score was -0.31.
The same measure for CCTCGGAGGACAGAAGGACAGAGCTGTCCGCTTT: -0.907.
The same measure for ATCCAAAGGTCGTGAGGTGAGTATACAGAAAGGC: 0.687; for CCTTACGGGTGACGAGGTTATAGCACGACGAGCG: -0.569.
The same measure for CCGACTGGGGCAAGGTTACGATAACGCACAGCCA: -1.27; for TATACAGGGTGAAAGGCCAGAGTACGAATGTCGA: 0.982; for CAAACTAGATCAAAGGTCAAAGTCGAGCCAACCA: 3.09.
Consider TCTTGTAGATCAACCAGGTTAAGAAAGCCTGAGT, for which the PBM binding z-score is -0.277.
The sequence TTAATGAGGTTAAAGATCAGGGAACGTGGCGTCG gave a PBM binding z-score of 0.716.
The same measure for ACTCGGCGGACAAAGGTCAGAGCTACGCCAGTGA: -0.304; for TCTATGAGTTGATTAGGGCAACCGAAACAGCGGA: -0.328; for ATCTCTAGGTAACGAAGTTCAGTGAATGCCGAAC: 0.414.
CTCGAAAGGTCGGTTGAGTTGAGTATACGGATAA showed a PBM binding z-score of -0.0298.
The result for ACTATTAGTTGATTTAGGGCAACCGATACGACGC reads 1.19; that for AGAATGAGGTTATTGAGATCAGGGAATTGCGGTC, -0.146.
Sequence ATCTCTAGGTAAGACTCAGTTCAGTGAAGAACGC registered a PBM binding z-score of 1.05.
The result for CCTATTAGTTGACCATACGGGCAACCGAAGCTCG reads 0.519.
Sequence TTACCAAGGTGAAAGGTCCTTGATGCACGCCTTG came in with a PBM binding z-score of -1.03.
The same measure for CCTAGTTGGTCCAGGTCACACACGCTATAGGTAC: 0.771.
The same measure for CCTCGGAGGACAGGAGGTCAGAGCTGTCCGCTTT: -0.929.
The same measure for GTACCAAGGTGAATAGATCGTTGATGAGTAGGCG: -0.522.
With CCTACTGGGCCACGAAAGGTCGTTGATTCAGTGA, the PBM binding z-score was -0.704.
The same measure for CAAACTGGGTCACCGGAAGGTCAAAGTCCGCATG: 0.871; for TCTCGGAGGACACGCAGGTCAGAGCTTTCCAGAG: -1.1.
Sequence CCGAGTAGGTTATCGGGCATTCAGGCAACGGTGA showed a PBM binding z-score of -0.739.
The result for TCTTGTAGGTCAACAGGAGGTTAAGAAAGATCGA reads 1.27; that for TGAATTAGGTTAAAGATCAGGGAACGTGGCGTCG, 0.342.
In turn, ATTCAAAGTTCATCTAGGTAACGTAAGATATGCT yielded a PBM binding z-score of 2.84.
TAGCCTAGGTGATGCGGGCCAGTATAGTGTCGGC: the PBM binding z-score is -1.39.
Take TAGCCTAGGTCCTGGGCCAGTATACCACGCGAAC: the PBM binding z-score was -1.45.
Regarding CCTATTAGTTGACCATAAGGGCAAGCGAAGCTCG, the PBM binding z-score came out at 0.573.
The result for GGAACGCGGGCAAGTTGATAGCAGAGTTTGATGG reads -0.732; that for TCATATAGGTAATACAGGTGAATGTCGGCATCTA, 0.337; that for ATCGAAAGGTCGACGAGGTGAGTTTACACCGTTT, 0.407.
The same measure for ATATGTAGGTTATCGGGTCATTCAGTTTGCGCAT: 1.34; for ACAGACAGGTGAGTGAAGGTAACGCAGCTGGACG: -0.518; for CGTCCAAGGTCAGCAGATCAGTGAAAGCGACGTG: -0.172.
The same measure for AGAATGAGGTTACCAAAGATCCGGGAAACGCTTG: -0.177; for AGAACGAGGGCAATGAGTTGCTAGCACGGGTGGC: -0.767.
In the case of CAAACTAGGTCAAAGGTAAAAGTCGAGCCAACCA, the PBM binding z-score was 0.646.
